Source: PubChem (several laboratories)
The list is not random: actives were taken first. Their share in the collection is about 32%.
PostGolgi ctrl: growth inhibition of yeast control strain, primary screen, counter-screen for post-Golgi transport modulator project | efflux-deficient yeast background strain, growth absorbance A615, 16 h | inhibition, % at 10 µM | 5% of 98,000 active
CYP2C9 act: human CYP2C9 activators, primary screen, biochemical, luminescence; recombinant CYP2C9, luciferin-H conversion; stronger effect = higher value; factor 1 = untreated enzyme, 0 = blocked; activation factor at 5 µM; AID 1024, 2008; 1.4% of 96,000 active;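 active means activation factor of 2 or more for CYP2C9 at a 5 µM dose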;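 further: 0 = sulfaphenazole-blocked wells and 1 = vehicle-only wells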
CYP2C19 act: human CYP2C19 activators, primary screen, biochemical, luminescence. activation factor at 5 µM. AID 1025, 2008. 96,000 tested, under 10 active. recombinant CYP2C19, luciferin-H EGE luminescence; stronger effect = higher value; 0 = fully inhibited enzyme, 1 = untreated enzyme. Cytochrome P450 2C19 (Homo sapiens), P33261;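 active means activation factor of at least 2 at 5 µM in the primary screen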;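 further: 0 = wells with 2.5 mM tranylcypromine and 1 = vehicle-only wells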
Target sequence (P33261 whole entry, looked up): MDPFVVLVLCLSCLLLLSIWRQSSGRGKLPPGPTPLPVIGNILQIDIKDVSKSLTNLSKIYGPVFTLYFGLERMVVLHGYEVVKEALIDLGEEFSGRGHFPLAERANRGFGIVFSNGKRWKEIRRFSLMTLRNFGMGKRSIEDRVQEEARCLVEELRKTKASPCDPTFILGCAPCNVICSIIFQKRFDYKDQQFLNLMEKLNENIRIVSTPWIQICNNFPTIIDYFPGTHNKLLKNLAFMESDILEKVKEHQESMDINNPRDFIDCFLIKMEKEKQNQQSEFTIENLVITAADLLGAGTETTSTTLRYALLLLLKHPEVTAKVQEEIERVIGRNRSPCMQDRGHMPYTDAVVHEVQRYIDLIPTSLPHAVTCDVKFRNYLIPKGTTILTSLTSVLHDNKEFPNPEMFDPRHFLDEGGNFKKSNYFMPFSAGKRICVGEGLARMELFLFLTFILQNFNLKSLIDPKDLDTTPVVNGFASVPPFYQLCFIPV
CYP2C19 inhib: blockers of cytochrome P450 2C19 activity – biochemical, luminescence, ADME assay, primary screen | P33261 | CYP2C19 Supersomes, luciferin-H EGE luminescence, 30 min | inhibition, % at 5 µM | 21% of 96,000 active;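 active means CYP2C19 inhibition above a set limit at 5 µM in the primary screen, cut at about 50% in these data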;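 further: plate controls were negative control wells for no effect and 2.5 mM tranylcypromine positive control for full effect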
CYP2C9 inh: blockers of cytochrome P450 2C9 activity – biochemical, luminescence, ADME assay, primary screen; P11712; CYP2C9 Supersomes, luciferin-H conversion; inhibition, % at 5 µM; 20% of 96,000 active; AID 777, 2007;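 active means blocking of liver enzyme CYP2C9 beyond about 50% at 5 µM, limit read from the data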
PostGolgi yeast: phenotypic screen on post-Golgi transport, primary screen. inhibition, % at 10 µM. 0.9% of 98,000 active. AID 739, 2007. post-Golgi transport phenotypic cell assay;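 further: yeast cells grown in 1536-well plates; yeast grown about 18 h at 30C before absorbance read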
* marks the source's active call; other numbers are inactive results; nt = no result given. Unless noted, no stated cut-off is given here; in the data, active means inhibition above about 30%; inactive means the rest.

SMILES	PostGolgi ctrl	CYP2C9 act	CYP2C19 act	CYP2C19 inhib	CYP2C9 inh	PostGolgi yeast
COCCn1nnnc1CN(CCc1ccc(OC)c(OC)c1)Cc1cc2ccc(C)cc2[nH]c1=O	20	0.4	0.4	59*	61*	-3
O=C(CSc1nnnn1-c1ccc2c(c1)OCCO2)OC1CCCCC1	19	0.5	0.3	66*	45	1
COC(=O)c1ccc(/C=N/n2cnnc2)cc1	-6	0.7	0.5	47	29	1
CC(C)(C)c1cccc(OCCCSc2ncccn2)c1	10	1	1	-3	1	0
O=c1[nH]c(NCc2ccco2)nnc1Cc1ccccc1Cl	2	2.5*	1	-1	-153	-3
O=C(NCCn1ccc2ccccc21)c1ccc(S(=O)(=O)N2CCOCC2)cc1	9	0.8	1.1	-10	22	4
COc1cccc(C(=O)Oc2cc3c4c(c2)C(C)=CC(C)(C)N4C(=O)C3=O)c1	16	1.3	1.1	-5	-27	1
Cc1ccccc1CN(c1ccc(C(=O)Nc2ccccc2C(=O)N2CCCC2)cc1)S(C)(=O)=O	3	0.1	0	99*	91*	-8
Cc1ccc(Cn2ncc3c(N4CCN(c5ccccc5C)CC4)ncnc32)cc1	12	0.3	0.4	60*	74*	-4
CSc1sc(C)cc1C1C(C#N)=C(N)N(c2cccnc2)C2=C1C(=O)CC(C)(C)C2 (stereo not given)	-1	0.9	1	-2	12	-5
Cc1ccc(/C=N/n2c(-c3cccs3)n[nH]c2=S)cc1	33*	0.8	0.9	13	25	-10
COc1cc(/C=N/NC(=O)c2nc(C)cc(C)n2)ccc1O	24	0.9	0.9	5	8	-6
CS(=O)(=O)N(CC(=O)NCCc1ccccc1)C1CCCCC1	-10	1	0.8	24	4	-2
Cc1ccc(S(=O)(=O)NCCN2CCOCC2)cc1	3	1.1	0.8	20	-6	-2
COc1ccccc1NC(=O)N1CCCC1C(=O)NCc1ccc(F)cc1 (stereo not given)	1	1.5	0.7	28	-46	15
Cc1cc(-n2c(C)cc(C(=O)CSc3nc4ccccc4c(=O)n3Cc3ccco3)c2C)no1	3	1	1	2	-5	1
CCc1oc(C(=O)O)cc1COC	33*	1	1	0	1	-21
CC1CN(C(=O)c2ccc(COCC(F)(F)F)o2)CC(C)O1 (stereo not given)	-2	1.2	1	4	-19	1
O=C(CN1CCN(Cc2ccc3c(c2)OCO3)CC1)N1CCc2[nH]c3ccc(F)cc3c2C1	11	0.2	0.2	84*	76*	4
C/C(N)=C(/C#N)C(=O)COC(=O)CCSc1ccccc1	4	0.6	0.3	68*	36	4
CS(=O)(=O)N(CC(=O)NC1CCCCCC1)Cc1ccccc1	24	0.8	0.1	87*	22	4
Cn1c(=O)c2c(nc(NC3CCCCC3)n2CC(=O)C23CC4CC(CC(C4)C2)C3)n(C)c1=O	10	nt	nt	nt	nt	0
CSc1ccccc1NC(=O)C1CCCO1 (stereo not given)	nt	1.3	1.1	-10	-29	nt
Cc1c(O)c(CN2CCCC2)cc2c1oc(=O)c1ccccc12	20	1.5	0.4	57*	-51	9
O=C(CSc1nc2ccccc2[nH]1)NCCN1CCCCC1	3	1	1.1	-5	4	-6
SMILES	PostGolgi ctrl	CYP2C9 act	CYP2C19 act	CYP2C19 inhib	CYP2C9 inh	PostGolgi yeast
CC(C)OC(=O)C(C)Oc1ccc(C(=O)NCCc2ccccc2)cc1 (stereo not given)	3	0.8	0.8	15	18	4
Cc1ccc2nc(SCC(=O)c3ccc4c(c3)OCO4)[nH]c2c1	7	0.3	0.6	41	69*	3
O=C(CSc1nnc(-c2ccc(Cl)cc2)n1Cc1ccco1)c1cccs1	30	0.5	0.9	7	55*	0
Cc1cc(C)c[n+](-c2nc([O-])sc2C=O)c1	7	1	1	-2	1	-4
O=C(NCc1ccco1)c1cc2c(s1)CSC2	2	0.4	0.7	32	56*	3
Cc1ccc(S(=O)(=O)N2CN(Cc3ccco3)c3nc4ccccc4nc32)cc1C	32*	0.2	0.3	68*	84*	-1
CCc1ccc(NC(=O)CS(=O)CC(=O)NC(C)CCc2ccco2)cc1 (stereo not given)	8	nt	nt	nt	nt	4
O=S(=O)(NCc1ccco1)c1cccc(S(=O)(=O)N2CCOCC2)c1	13	1.1	0.5	50*	-5	-4
O=C(COC(=O)c1ccc(Br)o1)Nc1cccc(S(=O)(=O)N2CCCCCC2)c1	5	0.1	0	96*	92*	0
Cc1ccc(S(=O)(=O)c2ccc(Oc3cccc(C)c3)cc2)cc1	8	0.5	0.7	31	53*	-4
CC(NC(=O)CN1C(=O)NC(Cc2ccccc2)(Cc2ccccc2)C1=O)C12CC3CC(CC(C3)C1)C2 (stereo not given)	10	0.9	0.8	21	8	-7
Cc1ccc(C(=O)NC2CCS(=O)(=O)C2)cc1S(=O)(=O)N1CCCCC1 (stereo not given)	19	0.7	1.1	-13	32	-5
O=C(Nc1nc(-c2cccs2)c(-c2ccccc2)s1)c1ccco1	32*	0	0.3	66*	96*	36*
CCN(CC)CCOC(=O)c1ccc(NC(=O)C2(c3ccccc3)CCCC2)cc1	10	1	1	0	3	-1
CCN(CC)S(=O)(=O)c1cccc(NC(=O)C2SC(=Nc3ccc(C)cc3C)C(C(=O)NCC3CCCO3)=C2N)c1 (stereo not given)	10	0.1	0.4	62*	93*	-1
CCN(CC)c1nc(Nc2ccccc2)nc(Oc2ccc(=O)[nH]n2)n1	0	0.8	0.9	11	24	-3
Cc1nn(C)cc1CN(C)C(=O)c1sc2cccc(Cl)c2c1Cl	16	2*	0	97*	-98	1
Cc1ccc(CN(C)C(=O)C2CCCN2C(=O)c2cccs2)o1 (stereo not given)	3	0.9	0.4	57*	14	-3
COc1ccc(-c2nnc(SCC#CCO)o2)cc1OC	8	0.9	0.8	16	6	3
CC1=CC(C)(C)N(C(=O)CSc2nnc(N)s2)c2c(C)cc(C)cc21	22	0.5	0.4	60*	50*	7
